Tests used:
Test in all cases: PBM binding z-score (relative to random genomic background probes); higher = stronger binding; sequences stand for … in GC…GCGATTGACAGCGTAGAATGAAGG
[1] = system: FXR:RXRa (NR concentration 270 nM, RXRa partner concentration 90 nM)
Method in brief: (§1)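 Regression normalization was applied to scanned fluorescence from custom Agilent 4×180K protein-binding microarrays. Before scanning, arrays were incubated 1 h with ligand-free nuclear receptor dimers, and binding was detected with antibodies against each partner (one per run). Binding z-scores use the random background probes as reference.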

[2] = system: LXRa:RXRa (NR concentration 270 nM, RXRa partner concentration 90 nM)
Method in brief: as §1

[3] = system: LXRa homodimer (NR concentration 270 nM)
Method in brief: as §1

[4] = system: LXRb:RXRa (NR concentration 270 nM, RXRa partner concentration 90 nM)
Method in brief: as §1

[5] = system: LXRb homodimer (NR concentration 270 nM)
Method in brief: as §1

[6] = system: PPARa:RXRa (NR concentration 270 nM, RXRa partner concentration 90 nM)
Method in brief: as §1

[7] = system: PPARg:RXRa (NR concentration 180 nM, RXRa partner concentration 90 nM)
Method in brief: as §1

[8] = system: PPARg:RXRa 270nM:90nM, anti-RXR (NR concentration 270 nM, RXRa partner concentration 90 nM)
Method in brief: as §1

[9] = system: PPARg:RXRa 30nM:10nM, anti-RXR (NR concentration 30 nM, RXRa partner concentration 10 nM)
Method in brief: as §1

[10] = system: PPARg:RXRa 90nM:30nM, anti-RXR (NR concentration 90 nM, RXRa partner concentration 30 nM)
Method in brief: as §1

[11] = system: PPARg:RXRa DBDmut IVT, anti-RXR (DBD mutation: RXRa K156A/R161A, NR concentration 270 nM, RXRa partner concentration 90 nM)
Method in brief: as §1

[12] = system: PPARg:RXRa IVT, anti-PPARg (NR concentration 270 nM, RXRa partner concentration 90 nM)
Method in brief: as §1

[13] = system: PPARg DBDmut:RXRa IVT, anti-PPARg (DBD mutation: PPARg1 K132A/R137A, NR concentration 270 nM, RXRa partner concentration 90 nM)
Method in brief: as §1

[14] = system: PPARg DBDmut IVT, anti-PPARg (DBD mutation: PPARg1 K132A/R137A, NR concentration 270 nM)
Method in brief: as §1

[15] = system: PPARg homodimer (NR concentration 180 nM)
Method in brief: as §1

[16] = system: PXR:RXRa (NR concentration 270 nM, RXRa partner concentration 90 nM)
Method in brief: as §1

[17] = system: PXR homodimer (NR concentration 270 nM)
Method in brief: as §1

[18] = system: RARa:RXR (NR concentration 270 nM, RXRa partner concentration 90 nM)
Method in brief: as §1

[19] = system: RARa homodimer (NR concentration 270 nM)
Method in brief: as §1

[20] = system: RARb:RXRa (NR concentration 270 nM, RXRa partner concentration 90 nM)
Method in brief: as §1

Sequence	PBM binding z-score [1]	PBM binding z-score [2]	PBM binding z-score [3]	PBM binding z-score [4]	PBM binding z-score [5]	PBM binding z-score [6]	PBM binding z-score [7]	PBM binding z-score [8]	PBM binding z-score [9]	PBM binding z-score [10]	PBM binding z-score [11]	PBM binding z-score [12]	PBM binding z-score [13]	PBM binding z-score [14]	PBM binding z-score [15]	PBM binding z-score [16]	PBM binding z-score [17]	PBM binding z-score [18]	PBM binding z-score [19]	PBM binding z-score [20]
CTACCAAGGTGAACAAGGCCGTTGATTACTATTC	0.303	0.209	-0.224	0.646	-0.622	1.25	0.647	0.527	-0.248	0.152	2.3	2.16	0.257	-0.28	0.346	0.327	0.451	0.868	-0.304	1.59
CCTTATGGGTCACGAGGTTATAGCACGACGAGCG	6.1	3.8	0.305	3.32	-0.173	5.75	8.15	6.96	4.18	6.72	6.86	7.13	2.07	2.59	3.76	3.9	0.436	5.4	0.87	4.43
ACAGACAGGTGATTAAGGTAACTCAGGCTATCAT	0.396	0.0407	-0.11	-0.0714	-0.205	0.176	0.468	0.0075	0.0784	0.0739	0.239	0.557	0.291	-0.545	0.126	0.164	0.294	1.23	0.587	0.35
ATATGTAGGTTCTCGGGTCATTCAGTTTGCGCAT	2.58	2.33	1.35	2.78	0.765	3.89	3.39	3.71	1.14	2.94	4.81	4.65	1.63	2.01	1.96	4.05	8.95	3.37	1.01	2.15
GCTAGCAGGCCATTTGGCTCACTCAATGACGGGC	-0.798	-0.75	-0.83	-1.31	-1.31	-0.645	0.277	-0.576	-0.918	-0.656	0.892	-0.288	-1.29	-1.19	-1.62	-1.01	-0.87	-0.778	-0.899	-0.0959
CCTTACGGGTCACTCCAGGTTTTAGCATCGGAGT	4.87	5.1	0.102	2.85	-0.172	4.69	3.06	3.81	0.53	2.55	2.81	3.28	2.95	0.802	3.03	3.61	0.181	4.14	0.643	3.68
CCAACTGGGGCATAAGGTTACCATAAGCCAGCCC	0.142	1.69	-0.161	0.858	-1.05	2.56	3.63	3.93	1.9	3.24	4.69	5.04	0.045	-0.438	0.423	0.561	-0.309	1.32	0.288	1.6
GCGACTGGGGCATCAGCCGGTTACCATAACTTAA	-0.764	-0.553	-0.599	-0.35	-1.65	0.18	0.552	0.636	-0.73	-0.0776	3.39	2.34	-1.15	-1.34	-0.348	-0.89	-0.327	-0.651	-1.07	0.332
CGAACTAGGTCATTGTCAGGACAGTGAATAGTAA	3.91	3.08	0.611	1.99	0.0511	4.67	7.44	6.43	4.07	5.88	8.22	8.47	5.17	6.24	3.98	1.84	0.47	2.49	0.423	3.48
CCTGCTAGGCCAATGGTCAGCTAAAGCAGCTCGC	-0.614	-0.503	-0.698	-0.914	-0.839	-0.216	0.706	2.33	0.142	1.6	0.832	0.413	-1.62	-1.52	-0.65	-0.919	-0.736	-0.768	-0.677	0.755
GGGACTGGGGCATCAGCAGGTTACCATAACTTAA	0.464	0.607	0.713	1.81	2.25	2.25	3.27	2.6	0.527	1.93	4.49	5.48	0.985	1.98	1.51	1.12	0.678	1.2	0.663	1.33
ATTTCTAGGTAAAAGTTCAGTGAATCCCGAGGAT	1.14	1.71	1.53	1.49	1.12	5.27	9.08	8.85	8.73	10.6	4.32	5.47	1.89	3.02	2.19	2.38	2.31	2.04	1.29	2.81
CCTTACGGGTGACTCCAGGTTATAGCATCGGAGT	0.642	5.37	0.839	1.76	-0.486	1.35	0.581	0.491	-0.12	0.123	1.25	1.42	-0.537	-0.755	0.285	1.01	0.0547	1.22	-0.139	0.499
CCTACTGGGACACGAAAGGTCATTGATTCAGTGA	3.84	4.83	5.13	4.17	0.785	4.65	4.68	4.72	2.24	4.34	5.93	5.78	0.301	-0.131	2.99	4.91	2.47	4.98	1.59	4.06
AATGCAGGGTCATCGTAGGCCAGAGTACGCACAG	7.22	6.03	1.22	4.54	-0.0477	5.97	6.45	5.75	2.6	4.62	2.83	4.24	1.78	1.66	2.03	4.81	0.279	4.75	0.252	4.37
CCTGCTAGGTCATGGTCAGCAAATCTACAGTATG	3.65	2.33	0.105	1.71	-0.273	3.53	2.37	2.74	0.551	1.8	4.25	3.63	0.173	-0.183	1.03	1.15	-0.302	2.22	0.017	3.7
TAGCCTAGGTCGTTGGGCCAGTATAGTACGCATC	0.234	-0.0129	-0.222	0.178	-0.371	0.544	0.271	0.0972	-0.401	-0.153	-0.226	0.592	-0.845	-0.754	-0.186	-0.0683	-0.446	0.0528	-0.627	1.02
GGAACGAGGGCAAAGTTGATAGGATCTGTCGACG	1.38	1.05	-0.433	0.86	-0.537	4.22	6.9	6.73	5.71	6.95	3.81	4.2	0.474	-0.389	0.743	1.31	0.619	1.58	0.0143	2.41
CCTTACGGGTCACGAGGTTATAGAACGACGAGCG	6.7	4.58	0.451	4.12	-0.0451	6.16	7.18	6.91	3.33	5.23	4.22	5.47	0.77	0.157	2.71	4.54	0.292	6.07	0.736	4.73
CGTCCAAGGTCATAGGAGGTCAGTAAAGACAGAT	7.75	7.7	5.05	6.36	1.18	5.96	5.82	6.05	2.41	4.8	3.22	4.57	1	1.13	5.13	6.88	4.18	6.22	2.02	5.38
TCATATAGGTAAATGCAAGGTGAAAGTCCGATCT	1.57	1.44	0.321	1.2	0.456	2.03	1.03	2.44	4.33	3.47	4.1	3	0.862	1.12	1.16	1.03	0.736	1.86	0.975	1.19
AGACCGAGGGCAATGAGTTGATAGCACGGGTGGC	-0.192	-0.0854	-0.495	-0.427	-0.95	0.375	0.499	-0.467	-0.824	-0.435	0.184	0.251	-0.826	-1.67	-1.05	1.23	5.21	-0.109	-0.589	1.79
GCTTGTAGATCAAGGTTAAGGAAGACTAAGCTAA	0.0551	0.428	-0.182	0.363	-0.628	1.68	1.05	2.33	0.604	1.48	1.33	1.17	-0.221	0.338	0.301	0.301	-0.237	0.84	-0.272	0.798
GGACCAAGGTGAATAGGTCGTTGATGAGTAGGCG	0.798	0.779	-0.0064	0.446	-0.809	2.28	1.47	1.59	0.243	0.903	1.58	2.18	-0.0535	-0.223	1.34	0.838	0.241	1.74	0.177	2.06
TCAGACAGGTGAAGGTAACCCAGGTACGCAGTCG	1.04	1.3	0.143	0.546	-0.122	1.45	0.909	2.04	3.53	2.77	2.61	2.16	0.501	-0.304	0.633	0.747	0.22	0.961	0.035	1.44
CCTTACGGGTCACTGACAGGTTATCGCATTTGGA	5.35	4.35	0.422	3.38	0.0444	5.12	4.53	4.36	1.04	2.96	3.47	3.69	0.381	0.623	2.57	3.78	-0.364	4.93	0.262	4.06
TGAATGAGGTTATACGATCAGGGAACGTTGCAAA	1.76	1.37	-0.238	1.05	-0.18	2.91	1.33	1.79	0.555	1.1	0.677	1.61	0.964	0.564	0.291	0.89	-0.167	1.48	0.115	1.15
ATCTCTAGGTAATACTCAGTTCAGTGAAGAACGC	0.748	1.03	1.19	0.468	1.55	0.541	0.424	0.567	0.572	0.52	2.77	1.87	1.44	1.47	1.53	1.58	2.24	0.858	2.17	0.79

Source: the supplement of paper PMC6555819
